# Platelet DG rel = modulates dense granule release in human platelets. 0.22% of 300,000 active. inhibition, %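 (compounds screened at 7.5 µM in platelet-rich plasma)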. human platelet-rich plasma, SFLLRN dense granule ATP release, luminescence. AID 1663;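 active = mean replicate score, as percent of positive control, at or above 50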
# AI-2 QS mod = modulates the Vibrio harveyi AI-2 quorum sensing system. Vibrio harveyi JMH597 AI-2 luminescence/OD600 ratio, 9 h; hits give low values; strain lacks LuxN and CqsS sensors; 0 = neutral-control median. activity change, % at 7.5 µM. 0.4% of 300,000 active. AID 2094; in the data active = activity change below about -75%, passing the limit was not always enough;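 note: luminescence divided by OD600 gain over 9 h not by final OD600 alone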
# HIF act = HIF pathway transcriptional activation; activation, % at 7.5 µM (by protocol); U2OS HRE-luciferase reporter, luminescence; normalized: DMSO 0%, desferrioxamine 100%; 0.32% of 300,000 active;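 active = mean activation of at least 10% of the iron chelator positive control signal, with at least half of replicates also reaching 10%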
# CHT allo act = allosterically activates the human high affinity choline transporter; CHT-expressing cells, membrane potential dye, choline EC20; hits give high values; LV-AA mutant CHT in HEK293 cells; Q9GZV3; AID 488977; B-score at 10 µM; 0.49% of 310,000 active;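 active = initial fluorescence not abnormally high and integrated response B-score, plate-corrected, over 3 SD above library mean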
# VLA-4 inh = inhibition in a human VLA-4 binding assay | inhibition, % (about 7 µM as worked out from the volumes in the protocol) | 0.2% of 330,000 active | VLA-4 expressing cells, ligand binding flow cytometry; in the data active = inhibition above about 50%
# CHT block = human CHT choline transport inhibition | Q9GZV3 | CHT-expressing cells, membrane potential dye, choline response; hits give low values | B-score at 10 µM | 0.86% of 310,000 active | AID 488975;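 active = B-score over 3 SD under the library average, and starting fluorescence ratio not unusually high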;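 note: choline stimulus applied at its EC90 after an EC20 pre-addition; B-score computed on integrated fluorescence ratio after choline addition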
# CHT act confirm = confirmation of human choline transporter (CHT) activators; activation, % at 10 µM; 91% of 2,500 active; shares compounds with CHT allo act; CHT-expressing cells, membrane potential dye fluorescence (FDSS); % of choline EC20–EC90 response window; HEK293 expressing CHT LV-AA mutant; choline added at its EC20;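 active = primary screen active, with duplicate mean activation above negative control mean plus 3 SD, cut at about 11% in these data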
# HEK293 MP dye = CHT activator counter-screen hit in parental HEK293 cells | 62% of 2,500 active | shares compounds with CHT allo act | membrane potential dye fluorescence (FDSS); measured after EC20 choline addition | AID 623908 | ratio readout change at 10 µM, hits read low;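 active = duplicate-averaged ratio beyond 3 SD from buffer wells, up or down, though filed actives are nearly all decreases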
# Numbers without * were called inactive; i = inactive; . = not tested or not shown. The list is not random: actives were taken first. Their share in the collection is about 2.2%.
SMILES,Platelet DG rel,AI-2 QS mod,HIF act,CHT allo act,VLA-4 inh,CHT block,CHT act confirm,HEK293 MP dye
O=S(=O)(N/N=C\c1ccccc1O)c1ccc(Cl)cc1,-1,29,0,i,-10,i,.,.
CN1CCc2c(sc3nc(SCC(N)=O)n(-c4ccc(Cl)cc4)c(=O)c23)C1,-2,3,0,6.8*,1,i,46*,-34*
O=C(Nc1cc(S(=O)(=O)N2CCCCC2)ccc1Cl)c1ccccc1NS(=O)(=O)c1ccc(F)cc1,9,21,0,i,4,i,.,.
O=S(=O)(Cc1ccccc1)N=Nc1c(O)[nH]c2ccc(Br)cc12,-1,41,0,i,1,i,.,.
O=C(c1cccc(Cl)c1)N1CCC(=O)N(C(COCc2ccccc2)Cc2ccccc2)CC1 (stereo not drawn),3,17,0,6.3*,.,i,29*,i
Nc1nc(C(c2ccccc2)c2ccccc2)cs1,-3,11,0,i,-4,i,.,.
S=c1nc[nH]c2c1[nH]c1ccc(Cl)cc12,0,35,1,i,-5,i,.,.
CC1CCCN(c2c3c(nc4ccccc24)CCCC3)C1 (stereo not drawn),-3,0,-2,i,20,i,20*,i
Cc1c(NC(=S)NC(=O)c2sc3ccccc3c2Cl)cccc1C(=O)O,9,-7,-9,i,0,i,.,.
Cc1ccc(N(CC2CO2)S(=O)(=O)c2ccc([N+](=O)[O-])cc2)cc1 (stereo not drawn),17,-1,-1,i,10,i,.,.
CNC(=O)[C@@H]1CCC(=O)N1,.,.,.,.,-14,.,.,.
COc1cc2[nH]c3c(=O)n(N)c(=O)[nH]c3c2cc1OC,8,27,-20,i,22,i,.,.
CCN1CCN(c2nc(NCCO)c3ccccc3n2)CC1,5,13,0,8.9*,7,i,76*,-79*
Nn1c(SC/C=C/c2ccccc2)nnc1-c1ccncc1,-1,10,0,i,0,i,.,.
CCn1c(SCC(=O)NCc2ccccc2)nnc1C(CO)NC(=O)c1ccccc1 (stereo not drawn),4,22,0,i,0,i,.,.
O=C(O)CC(NS(=O)(=O)Cc1ccccc1)c1cccc([N+](=O)[O-])c1 (stereo not drawn),0,9,-1,i,9,i,.,.
COc1ccc(C2=CSC3=NCCN23)cc1F,-4,19,0,7.2*,1,i,47*,-55*
CCOC(=O)c1c(CNc2ccncc2)n(C)c2cc(Br)c(O)cc12,-5,14,0,11*,-18,i,52*,-51*
N#CC1=C(Nc2ccccc2)SC=C(c2ccc(Cl)c(Cl)c2)N=C1N1CCOCC1,6,15,0,i,26,i,40*,i
CC(C)=CC1C(C(=O)Nc2ccc(S(=O)(=O)N3CCOCC3)cc2)C1(C)C (stereo not drawn),-2,15,-1,i,18,i,.,.
CCOC(=O)c1c(NC(C)=O)sc2c1CCN(Cc1ccccc1)C2,2,14,-1,6.4*,-16,i,40*,-60*
COc1cccc(N2CCN(C(=O)c3ccc(CS(=O)c4ccc(C)cc4)o3)CC2)c1 (stereo not drawn),-4,20,0,8.1*,12,i,21*,i
O=C(Nc1ccccc1)c1ccc[n+](Cc2ccc([N+](=O)[O-])cc2)c1,7,11,0,i,4,i,42*,-32*
COc1cccc([C@@H]2CC=C(C(=O)O)[C@H](c3ccc(Br)cc3)N2S(=O)(=O)c2ccc(C)cc2)c1,.,.,.,.,31,.,.,.
O=C1c2cc(S(=O)(=O)NCCO)ccc2-c2ccc(S(=O)(=O)NCCO)cc21,-3,-1,0,i,21,i,41*,-35*
SMILES,Platelet DG rel,AI-2 QS mod,HIF act,CHT allo act,VLA-4 inh,CHT block,CHT act confirm,HEK293 MP dye
CN(CC(=O)NCc1ccco1)C(=O)C1CC(=O)N(c2ccc3c(c2)OCCO3)C1 (stereo not drawn),.,.,.,.,8,.,.,.
COC(=O)c1ccc(C(=O)OC)c(NC(=O)Nc2ccc3c(c2)OCO3)c1,-1,2,3,i,-1,i,.,.
COc1ccccc1/C=C1\CCC(C2CCCC2)C1=O (stereo not drawn),4,13,-9,i,19,i,.,.
CCOc1ccc(S(=O)(=O)N2c3ccccc3CC2C)cc1 (stereo not drawn),1,8,0,i,15,i,39*,i
CCOC(=O)c1ccc2nc(C)cc(Nc3cccc(C(=O)O)c3)c2c1,-2,14,0,i,25,i,27*,-25*
Brc1c(-c2ccc3c(c2)OCO3)nc2ncccn12,-10,21,2,6.3*,-16,i,45*,-46*
CCc1cc2c(=O)oc(-c3ccc(F)cc3)nc2s1,8,15,-1,i,3,i,.,.
Cc1cc(C)n2nc(C(=O)Nc3nccs3)nc2n1,-4,25,2,i,4,i,54*,-27*
COc1ccccc1C(=O)NC(=O)COC(=O)c1cccc(C)c1O,4,25,0,i,-3,i,.,.
CCOC(=O)c1cnc2c(c(C)nn2C)c1Oc1ccc(Cl)cc1,3,4,0,6.4*,18,i,27*,i
CCC1CCCCN1CCCNC(=O)C1CCN(Cc2nc(-c3ccc(Cl)cc3)oc2C)CC1 (stereo not drawn),-4,21,0,i,5,i,36*,-30*
COc1ccc(-n2sc3c(c2=S)-c2cc(OC)ccc2NC3(C)C)cc1,-4,3,0,i,12,i,.,.
CCOc1cc(/C=C2\CCn3c2nc2cc(Cl)ccc2c3=O)ccc1O,-2,11,-1,i,1,i,.,.
CCCCN1CN=C(Nc2nc3ccccc3o2)NC1,-10,6,2,i,-3,i,.,.
CC(C)N1CCN(Cc2ccc(OC3CCCC3)cc2)CC1CCO (stereo not drawn),.,6,0,i,-2,i,.,.
Cc1ccc2c(ccc[n+]2CC(=O)c2ccccc2)c1,-5,12,0,i,-28,i,.,.
Cc1c(Cc2ccccc2)c(=O)oc2c(O)c(O)ccc12,10,-18,0,.,.,.,.,.
